Compound activity: PubChem BioAssay, several laboratories
Mtb FBA inh: inhibits M. tuberculosis FBA enzyme; inhibition, % at 1 µM; P9WQA3; hit rate 2.3% among 360,000; purified M. tuberculosis FBA, fluorescence read-out; in the data active = inhibition above about 27%;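 note: 0% = vehicle and 100% = reference inhibitor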
Target sequence (P9WQA3 whole entry, looked up): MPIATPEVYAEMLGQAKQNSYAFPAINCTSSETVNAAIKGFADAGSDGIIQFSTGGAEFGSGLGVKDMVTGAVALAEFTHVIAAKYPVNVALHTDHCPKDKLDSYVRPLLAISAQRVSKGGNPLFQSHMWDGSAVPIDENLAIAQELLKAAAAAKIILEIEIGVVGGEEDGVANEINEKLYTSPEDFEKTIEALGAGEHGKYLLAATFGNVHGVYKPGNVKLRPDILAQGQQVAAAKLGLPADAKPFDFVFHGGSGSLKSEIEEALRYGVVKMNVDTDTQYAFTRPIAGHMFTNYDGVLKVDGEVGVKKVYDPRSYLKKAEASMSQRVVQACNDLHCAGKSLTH
Rv3671c inh: Rv3671c (M. tuberculosis) protease inhibition | P9WHR9 | inhibition, % at 5.96 µM | hit rate 0.048% among 320,000 | AID 2606; in the data active = inhibition above about 38%;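 note: extracellular domain of Rv3671c used as enzyme; 0% = enzyme with DMSO and 100% = no enzyme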
Mtb hypoxia inh: Mtb hypoxia fluorescent reporter inhibition; M. tuberculosis hypoxia-regulated fluorescent reporter, fluorescence; fluorescence inhibition, % (test concentration not listed); hit rate 0.1% among 300,000; AID 1159583; in the data active = fluorescence inhibition mostly above about 23%, no sharp cut-off; inactive = mostly below about 17%
GDH-TPI inh: GDH-TPI coupled enzyme inhibition counter-screen | GDH-TPI coupled enzyme counterscreen, NADH absorbance | AID 588335 | inhibition, % at 4.8 µM | hit rate 1.2% among 360,000; in the data active = inhibition above about 30%;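 note: 0% = DMSO wells and 100% = wells lacking the enzyme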
FadD28 binding: blocks FadD28 binding to the bisubstrate probe. hit rate 0.22% among 360,000. AID 588549. fluorescence polarization. inhibition, % at 12.5 µM; in the data active = inhibition above about 8.5%, passing the limit was not always enough
Mtb UGM inh: inhibitors of M. tuberculosis UDP-galactopyranose mutase | purified UGM, fluorescence polarization probe displacement | inhibition, % at 10 µM | hit rate 0.06% among 320,000 | AID 504406; in the data active = inhibition above about 10%, passing the limit was not always enough
* hit, by the source's call; · = not tested or not shown; + = active, no number. In the library only some 3.5% were active in any assay of this set; here they are far more common.

SMILES	Mtb FBA inh	Rv3671c inh	Mtb hypoxia inh	GDH-TPI inh	FadD28 binding	Mtb UGM inh
Nc1nc(N)c(N=O)c(OCC2CCCCC2)n1	1	4	4	34*	0	0
N#C/C(=N\Nc1ccc(Cl)cc1)C(=O)c1ccccc1	-18	1	·	31*	1	0
CCc1cc2c3c(c(=O)oc2cc1O)CCCC3	+	0	·	13	-3	1
CCN(CC)S(=O)(=O)c1cccc(-c2cn3cccnc3n2)c1	181*	-2	-1	25	-2	0
Nc1c(-c2ccc3c(c2)OCCO3)oc2ccccc2c1=O	+	-10	8	-2	·	3
O=C(O)Cn1c2ccccc2c2nc3ccccc3nc21	-2	·	·	32*	-3	·
O=C1NC(=NCc2ccccc2)S/C1=C\c1ccccc1	-2	-11	·	43*	0	0
N#Cc1ccc(-c2cn3c(n2)SCC3)cc1	+	·	5	4	-3	2
Cc1ccc(OCCn2c(C)c(/C=N/n3cnnc3)c3ccccc32)cc1	2	0	·	31*	-2	-2
Oc1ccc(C=Nc2ccccc2-c2nc3ccccc3[nH]2)c(O)c1	166*	5	2	33*	-2	1
COc1ccc(C=NN2CCN(c3ccc(Cl)cc3)CC2)cc1O	·	·	-4	·	·	·
Cc1occc1C(=O)N/N=C/c1ccc(N(C)C)cc1	12	-7	·	81*	-2	5
NC(Cc1ccc(Cl)cc1Cl)=NOC(=O)Cc1ccc(Cl)cc1	·	·	3	·	·	·
COc1ccc(-c2cc(C(=O)NCCCN3CCOCC3)c3ccccc3n2)cc1OC	8	-5	6	17	0	·
O=C(COC(=O)c1cc(Cl)ccc1Cl)NC1CCCC1	4	1	5	3	-1	-1
Oc1ccc(/C=N/N=C/c2ccc(O)cc2)cc1	0	6	·	31*	1	-3
COc1ccc(Cn2c(O)c(/C=N/NC(=O)c3ccncc3)c(=O)[nH]c2=O)cc1	2	14	4	42*	1	1
Cc1ccc([N+](=O)[O-])cc1-c1ccc(C=Nn2nnnc2N)o1	·	·	-19	·	·	·
CCOC(=O)c1sc(=S)n(CC)c1NC(=O)C1CC1	2	3	·	35*	-2	2
CCOC(=O)C1C2COc3ccc(OC)cc3C2N2C(=O)CN(Cc3ccc(F)cc3)C(=O)[C@@]12C (stereo not given in full)	·	·	8	·	·	·
COC(=O)c1nn(-c2ccc3c(c2)CCN3C(C)=O)cc1O	195*	-6	5	19	1	4
CC(C)(C)c1ccc(C(=O)NN=Cc2ccc(OCCCF)cc2)cc1	·	·	-3	·	·	·
N#Cc1c(N)nc2c(c1-c1cccs1)CCCC2	4	-1	2	8	-3	2
CC[C@]12C(=O)N(C)CC(C3C(=O)N(C)C(=O)C31)N2C(=O)c1ccc(C(C)(C)C)cc1 (stereo not given in full)	·	·	19	·	·	·
COC(=O)/C=c1/s/c(=C(/C#N)C(=O)N2CCOCC2)n(-c2ccccc2)c1=O	2	6	·	40*	-1	-2
SMILES	Mtb FBA inh	Rv3671c inh	Mtb hypoxia inh	GDH-TPI inh	FadD28 binding	Mtb UGM inh
COc1ccc(/C=C(\NC(=O)c2ccccc2)C(=O)N/N=C/c2sccc2C)cc1	2	-1	·	40*	-2	-1
Cc1ccc(OCc2cc(C(=O)NC3CCCCC3)no2)cn1	-2	3	-1	-3	0	2
Cc1ccccc1OCC(=O)N1CCC2(CC1)CC(=O)c1ccccc1O2	7	5	-2	0	-4	-1
Cc1ccc(-c2[nH]n3c(=O)c4c(nc3c2C)CCCC4)cc1	10	-3	17	3	-2	-3
N#C/C(=C(/O)COC(=O)CSc1ccc2ccccc2c1)c1nc2ccccc2[nH]1	2	-12	-4	38*	-2	-1
Nc1nc(N)c2cc(Sc3ccc4ccccc4c3)ccc2n1	9	34	-11	6	-3	0
COc1cc(C(=O)NNC(=S)NC(=O)/C=C/c2ccccc2)cc(OC)c1OC	2	10	-1	43*	-2	1
Cc1ccc(C=NNC(=O)CNC(=O)c2ccc(S(=O)(=O)N(C)C)cc2)o1	·	·	-18	·	·	·
O=CN1CCN(C(=O)c2cccc([N+](=O)[O-])c2)CC1	-1	7	12	6	-2	-3
CCOC(=O)/C(C#N)=N/Nc1ccc(S(=O)(=O)Nc2cc(OC)nc(OC)n2)cc1	-8	-7	·	38*	-2	3
Cc1ccc(/C=C(\C#N)c2nc3ccccc3[nH]2)s1	1	-20	16	37*	-3	-3
c1ccc2c(c1)CC/C2=N/Nc1nc2ccccc2[nH]1	1	6	·	49*	-4	1
Cc1cc(=O)oc2c(CN3CCOCC3)c(O)ccc12	·	·	6	38*	-1	·
CN1CCc2c(sc3nc(SCC(=O)N4CCOCC4)n(-c4ccc(Cl)cc4)c(=O)c23)C1	25	-8	-1	51*	-7	-2
Cc1ccc(-c2noc(C3CCCN(C(=O)c4cccc(F)c4)C3)n2)cc1 (stereo not given)	1	-2	-1	-10	1	1
Cc1nc2ccccn2c(=O)c1NC(=O)COc1ccccc1	5	·	·	31*	-1	·
O=C(O)CSc1ncnc2sc(-c3ccccc3)cc12	6	-17	·	19	-4	-4
CC1(C)CC(=O)C=C(c2ccc3[nH]ccc3c2)C1	-2	4	1	34*	-5	-2
CC(=NNC(=O)c1cc(C)oc1C)c1ccc2ccccc2c1	·	·	9	·	·	·
N=c1c(C(=O)NC2CCCC2)cc2c(=O)n3ccccc3nc2n1CC1CCCO1 (stereo not given)	+	-7	2	10	-2	-3
COc1ccc(SCC(Cc2ccccc2)N2CCC(NC(=O)OCc3ccccc3)CCC2=O)cc1 (stereo not given)	·	·	13	·	·	·
COc1cc2c3c(cccc3c1)C(=O)N(CCN1CCCC1)C2=O	147*	·	·	16	-3	·
Nc1nn(-c2ccccc2)c(N)c1N=Nc1ccccc1	-1	-3	1	34*	1	1
O=C(C1=C(O)C(=O)N(CCN2CCOCC2)C1c1cccc(Br)c1)c1cc2ccccc2o1 (stereo not given)	134*	-5	-8	10	1	0
CC(=NNC(=O)c1ccc([N+](=O)[O-])c(C)c1)c1ccccc1Cl	·	·	9	·	·	·
Cc1ccc(-c2cc(C(=O)NCc3ccco3)c3ccccc3n2)s1	113*	-6	·	24	-5	5
CCOc1ccc(-c2nnc(-c3cccs3)o2)cc1OCC	25	2	11	18	-3	0
